Bioassay records from PubChem BioAssay.
Pf growth 48h – P. falciparum growth inhibition at 48 hours (one generation); P. falciparum luciferase growth in erythrocytes, 48 h; Potency, µM (series often up to 28.7 µM), without a hit: top-dose activity change, negative = inhibition, actives largely listed as inhibitors; actives 5.9% (n = 310,000); AID 504832; further: potency means the concentration at half of the fitted maximal effect; on the % scale 0 is the no-effect control and ±100 the full control effect
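Growth was read as firefly luciferase luminescence after a 48 h, 37 C, 5% CO2 exposure of compounds to reporter-bearing P. falciparum cultures (0.1% parasitemia, 2% hematocrit final) in Albumax-supplemented RPMI 1640.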
AMA1-RON2 inh – disrupts binding of P. falciparum AMA1 to RON2; actives 0.2% (n = 360,000); AlphaScreen AMA1-biotinylated RON2 peptide binding; Potency, µM (highest dose often 58.2 µM), without a hit: at the top dose activity change, negative = inhibition, hits mostly inhibitors;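 further: potency means the concentration at half of the fitted maximal effect; 0% = vehicle wells and -100% = peptide control; nearly all actives have a fitted effect of over 45% in size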
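AMA1 (3D7) with his tag at 25 nM final met compounds first, then biotinylated RON2 peptide at 25 nM; detection used donor plus acceptor beads, 10 µg/mL apiece, read by AlphaScreen after 30 min at room temperature.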
Cycloheximide cs – counter-screen for Shiga toxin inhibitors: cycloheximide protein synthesis inhibition. max response, %. cell reporter, cycloheximide protein synthesis inhibition counterscreen. AID 2314. actives 12% (n = 300,000); in the data active means max response mostly above about 13%, no sharp cut-off; inactive means mostly below about 14%; further: read at 38.3 µM for the half of the compounds with a filed dose; 0% is about no effect
SARS PLpro yeast – blocks SARS-CoV papain-like protease in a yeast assay | S. cerevisiae expressing SARS-CoV PLpro, growth rescue | Potency, µM (titrated, usually from 32.9 µM), inactives show at the highest dose activity, positive = growth rescue, hits mostly activators | actives 0.19% (n = 330,000); calls by dose curve; further: potency means the concentration at half of the fitted maximal effect; 0% is about no effect; nearly all actives have a fitted effect of over 55% in size
Shiga toxin inh – inhibitors of Shiga toxin in Vero cells; actives 9.2% (n = 290,000); AID 2315; inhibition, % at 38.7 µM; Vero cells, Shiga toxin protein synthesis inhibition reporter; in the data active means inhibition mostly above about 28%, no sharp cut-off; inactive means mostly below about 43%; further: 0% is about no effect
Pf growth 96h – inhibits malaria parasite growth, 96 h. P. falciparum luciferase reporter growth, 96 h. Potency, µM (series often up to 28.7 µM), inactives show top-dose activity change, negative = inhibition, hits mostly inhibitors. actives 6.9% (n = 320,000). AID 504834; further: potency means the concentration at half of the fitted maximal effect; on the % scale 0 is the no-effect control and ±100 the full control effect
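Luminescence readout: decreased luciferase signal marks inhibited growth of reporter-expressing P. falciparum in infected red cells (2% hematocrit, 0.05% parasitemia final), exposed to compound two generations (96 h, 37 C, 5% CO2).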
* = called active by the depositor; ? = inconclusive; nt = no result given; [ ] = remark or other dose. A selection: hits, their analogues and other compounds. The true share with any hit is near 19%. Unless noted, the call rests on the fitted dose curve; in most records, active means well fitted curve in the direction sought with a large enough effect; inconclusive means small, poorly fitted or top-dose-only effect, or another doubt; inactive means no such curve, though single readings can be large; an effect the other way counts as inactive or inconclusive.

SMILES | Pf growth 48h | AMA1-RON2 inh | Cycloheximide cs | SARS PLpro yeast | Shiga toxin inh | Pf growth 96h
NC1=NC(c2ccccc2C(F)(F)F)N(c2ccc(F)c(Cl)c2)C(N)=N1 (centres undefined) | 1.9µM* | -11% | -1 | 0% | -7 | 9%
Cn1c(NC(=S)Nc2ccccc2)nc2ccccc21 | ? | -1%[2.32 µM] | 47* | 8.9µM* | 65* | ?
COc1ccc(C(=O)N/C(=C\c2cn(C)c3ccccc23)C(=O)NCCCn2ccnc2)cc1 | ? | -7% | -2 | 0% | 19 | ?
CC(=O)N1CCc2cc(N=NC3=C(O)CCCC3=O)ccc21 | 31% | -25% | 31* | -3% | 92* | 27%
CCN1CCN(c2nc(SC)nc3sc4c(c23)CC(C)(C)OC4)CC1 | 1.7µM* | -9% | -1 | 4% | 9 | 28%
CCC(CC)C(=O)Nc1cccc(C(=O)NCCc2ccccc2)c1 | 12% | -2% | 19* | 17% | 105* | 15%
CN1C(=O)/C(=C\c2ccncc2)SC1=Nc1ccccc1 | ? | -10% | -5 | -60% | -11 | ?
COCCn1c(SCC(=O)N2CCOCC2)nnc1-c1ccncc1 | 12% | 3% | -6 | 1% | -4 | ?
Nc1ccc(C(=O)Nc2nccs2)cc1 | 338% | 21% | 33* | 1% | 125* | 7%
Cc1ccc(-n2nc3c(=O)n(CC(=O)NC4CCCCCC4)nc(C)c3c2C)cc1 | 15% | 14% | 5 | -3% | -4 | 13µM*
CN(C)CCCNc1cc(O)c2ncccc2c1 | 4.1µM* | nt | nt | 5% | nt | 4.7µM*
NC(=O)c1c(NC(=O)C2COc3ccccc3O2)sc2c1CCN(Cc1ccccc1)C2 (centres undefined) | -14% | -14% | -1 | 1% | -12 | -12%
Cc1cncc(NCc2ccc3c(c2)OCO3)n1 | nt | -9% | nt | nt | nt | nt
c1ccc(Cc2noc(CN3CCN(CCOc4ccccc4)CC3)n2)cc1 | 1% | -7% | 1 | 1% | 1 | ?
COc1ccc(NN=Nc2ccc([N+](=O)[O-])cc2)cc1 | 191% | -7% | 32* | 6% | 27 | 113%
CCN(CC(=O)Nc1cccc(S(=O)(=O)N2CCCC2)c1)CC(=O)Nc1ccccc1OC | ? | 35% | -4 | 0% | 13 | 9.3µM*
CC(C)OC(=O)c1cccc2c1C(=O)c1ccccc1-2 | 79% | -14% | 38* | -2% | 74* | 70%
CCOC(=O)N1CCC(C(=O)Nc2ccc(OCC)cc2)CC1 | -1% | -3% | -6 | -8% | -15 | 4%
Cc1ncc(C[n+]2csc(CCOC(=O)C34CC5CC(CC(C5)C3)C4)c2C)c(N)n1 | -3% | -4% | -3 | 1% | -3 | 9%
CC1(C)C(=O)Nc2ccccc2N1C(=O)COC(=O)CNS(=O)(=O)c1ccc(Br)cc1Cl | nt | -9% | nt | nt | nt | nt
CC(=O)CSc1nc(-c2ccccc2)c(-c2ccccc2)o1 | 11% | -19% | -4 | -7% | 3 | 13%
Cc1ccc(C(=O)Cn2c(=N)n(N)c3ccccc32)cc1 | 57% | -5% | 46* | 3% | 81* | 293%
CCn1nc(C(=O)OCC(=O)c2c[nH]c3ccccc23)c2ccccc2c1=O | 4.7µM* | 4% | -1 | 2% | -10 | 7.4µM*
O=C(Nc1ccc2[nH]c(=O)[nH]c2c1)c1ccc([N+](=O)[O-])o1 | ? | -3% | nt | -1% | nt | 12µM*
CCCC(=O)Nc1cc(C)c(NC(=O)c2ccco2)cn1 | -4% | 12% | 9 | 1% | nt | -8%
Cc1cc(C)c[n+](-c2[nH]c(=O)sc2/C=N/N=C(\[O-])c2cccnc2)c1 | 9% | 74% | -5 | -6% | 11 | 3%
